# Reference: PubChem BioAssay AID652067 (The Scripps Research Institute Molecular Screening Center, 2013)
# In all, about 370,000 compounds went through this assay and about 5,400 (1.5%) were called active.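 Rule for the calls: active = activation above the mean of all tested compounds plus 3 SD (cut at about 5.5% in these data); inactive = the rest.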 For the sample, actives were picked, then their nearest neighbours and some compounds at random.
# Tested on: DAF-12 nuclear receptor (Haemonchus contortus)
# Experiment: hcDAF-12 driven luciferase reporter activation – cell-based, luminescence, HEK293, lit1-tk-luc reporter, primary screen (AID 652067);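 note: 100% = response to 3 µM Δ7-dafachronic acid high control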
# Settings: HEK293 hcDAF-12 lit1-tk-luc reporter, at 6.8 µM, stronger effect = higher value, 0% DMSO, 100% Δ7-dafachronic acid
row,Structure (SMILES),activation
1,COc1ccc(C)cc1NC(=O)C(OC(=O)c1cccc(S(=O)(=O)N(C)c2ccccc2)c1)c1ccccc1 (configuration not stated),0.81% (inactive)
2,COC(=O)c1cc2c(N)c(C(=O)c3ccc(Cl)cc3)sc2nc1C(OC)OC,0.3% (inactive)
3,CN(CC(=O)Nc1ccc(Cl)cc1)CC(=O)Nc1cccc2ccccc12,-0.93% (inactive)
4,O=C(CNC(=O)c1ccccc1)OC(C(=O)Nc1cc([N+](=O)[O-])ccc1F)c1ccccc1 (configuration not stated),-1.31% (inactive)
5,O=C(Nc1cccc(F)c1)c1cc(-c2ccco2)nc2ccccc12,5.67% (active)
6,Cn1c(-c2ccco2)nc2cc3ccccc3cc21,17.4% (active)
7,COc1ccc(/C=C2\CC3(OC(C)=O)CCCN2C3)cc1 (configuration not stated),-3.46% (inactive)
8,Cc1ccc(-n2c(SCC(=O)Nc3cccc4ccccc34)nnc2-c2ccccn2)cc1,0.59% (inactive)
9,O=C(Cn1ccc([N+](=O)[O-])n1)NCc1cccs1,10.1% (active)
10,Cc1cc(C(=O)OC(C)C(=O)Nc2cccc(S(=O)(=O)N3CCOCC3)c2)c(C)o1 (configuration not stated),-0.06% (inactive)
11,CC1CCN(c2ccc(C(=O)O)cc2NS(=O)(=O)c2ccc(Br)s2)CC1,0.68% (inactive)
12,C[C@@H](NC(=O)c1ccccc1OCC(=O)Nc1ccc(I)cc1)C(=O)N(C)Cc1ccccc1,-0.3% (inactive)
13,O=C(NCc1ccco1)/C(=C/c1ccco1)NC(=O)c1ccccc1,-0.96% (inactive)
14,CCN(CC)S(=O)(=O)c1cc(C(=O)Nc2ccccn2)ccc1C,5.61% (active)
15,Cc1cc(=O)[nH]c(SCC(=O)Nc2ccc(F)cc2F)n1,-0.74% (inactive)
16,CCOc1ccc(/C(O)=C2\C(=O)C(=O)N(c3ccc(OC)cc3)C2c2ccccc2[N+](=O)[O-])cc1 (configuration not stated),6.27% (active)
17,O=C(CSc1nnc(-c2cccc(Cl)c2)n1Cc1ccco1)Nc1ccc(OCc2ccccc2)cc1,-3.78% (inactive)
18,CN(CCOc1ccccc1)C(=O)c1cc(COc2c(F)cccc2F)on1,-1.26% (inactive)
19,COC(=O)C(NC(C)=O)(Nc1nc2c(s1)CCCC2)C(F)(F)F (configuration not stated),1.23% (inactive)
20,CC(C)CSc1nnc(-c2cccnc2)n1Cc1ccccc1,-1.13% (inactive)
21,COc1cc(OC)cc(-c2cc3ccc(F)cc3cn2)c1,3.13% (inactive)
22,Fc1ccc2nc(Nc3nc4c(s3)CCCC4)sc2c1,10% (active)
23,C/C(Cc1ccccc1)=N\NC(=O)CNC(=O)c1ccc2c(c1)OCCO2,-2.46% (inactive)

row,Structure (SMILES),activation
1,C[C@H]1CCC/C=C/C(=O)c2c(O)cc(O)cc2CC(=O)O1,-4.76% (inactive)
2,N#Cc1ccc(N2Cc3ccccc3/C2=N/C(=O)Nc2ccc(Cl)cc2)cc1,-0.08% (inactive)
3,Cc1ccc(Cn2cc(CN3[C@@H](C)COc4cc(Br)ccc4S3(=O)=O)nn2)cc1,-3.6% (inactive)
4,CCS(=O)(=O)c1ccc(-c2cccc(NC(=O)c3ccc(Br)o3)c2)nn1,1.53% (inactive)
5,C[C@@H]1ON(C)[C@H]2C[C@H]3c4cc(N5CCOCC5)ccc4CCN3C[C@@H]12,-1.8% (inactive)
6,Cc1ccc(NNC(=O)C2CCC2)cc1C,2.28% (inactive)
7,COc1ccc(-n2nnnc2SCC(=O)NCc2cccs2)cc1,-2.07% (inactive)
8,Cc1cccc(NC(=O)/C=C/c2ccc3c(c2)OCO3)n1,5.86% (active)
9,Fc1ccccc1/C=N/Nc1cc(N2CCCCC2)ncn1,5.99% (active)
10,COc1ccc(C)cc1NC(=O)CN1c2cccc3cccc(c23)S1(=O)=O,-2.24% (inactive)
11,COc1ccc(-c2ccccc2C2Cc3nnccc3CN2C(=O)Nc2ccccc2)cc1 (configuration not stated),-1.19% (inactive)
12,FC(F)(F)c1ccccc1Cc1c(-c2ccccc2)nc2c3ccccc3ccn12,5.96% (active)
13,O=C(N1CCOCC1)N(Cc1ccccc1)c1ccccn1,-1.16% (inactive)
14,COc1cccc(/C=C/C(=O)Nc2ccc3c(c2)OCCO3)c1,3.26% (inactive)
15,O=S1(=O)c2ccc(Br)cc2-n2nncc2CN1Cc1cccc(Cl)c1,0.57% (inactive)
16,COC(=O)[C@H](CC(C)C)NS(=O)(=O)c1c(F)cccc1F,0.07% (inactive)
17,NC(=O)CSc1c[nH]c2ccccc12,6.34% (active)
18,O=C(NCCc1cccc(F)c1)C1CCCN(c2nc3ccccc3s2)C1 (configuration not stated),-1.62% (inactive)
19,CC(=O)c1ccc(NC(=O)Cn2c(=O)oc3ccccc32)cc1,-1.53% (inactive)
20,CCc1ccc(-c2cc(C(=O)NN3CCN(C)CC3)c3ccccc3n2)cc1,6.67% (active)
21,CCOC(=O)[C@]12CCCC3=C1N(CCC3)C(=O)[C@@H](CC(=O)NCc1cccs1)C2,-2.04% (inactive)
22,COc1ccc(CN2C/C(=C/c3ccccc3)N3C(=O)C[C@@H](c4ccccc4)N=C23)c(OC)c1,-1.56% (inactive)
23,O=S(=O)(c1ccc(Br)cc1)c1nc(-c2ccccc2)oc1N1CCOCC1,1.01% (inactive)

row,Structure (SMILES),activation
1,Clc1ccccc1-c1cc(COc2ccc3ccccc3c2)no1,-2.26% (inactive)
2,CC(C)(C)n1nc(C2CC2)c(Br)c1NC(=O)c1ccccc1F,-0.41% (inactive)
3,COC(=O)C[C@@H]1CC[C@@H]2[C@@H](COc3ccc(NC(=O)Nc4ccc(F)c(F)c4)cc3C(=O)N2C)O1,-4.16% (inactive)
4,CCn1c(SCC(=O)NCC2CCCO2)nc2ccccc21 (configuration not stated),1.17% (inactive)
5,Cn1c(=NC(=O)c2ccco2)sc2cccc(F)c21,10.7% (active)
6,COc1ccccc1-c1sc2ccccc2c1C#CC1(O)CCCCC1,1.87% (inactive)
7,Cn1c(=NC(=O)c2cnccn2)sc2ccccc21,3.28% (inactive)
8,COc1ccc(CSc2nnc(-c3cccc(C)c3)n2C)cc1,-3.02% (inactive)
9,O=[N+]([O-])c1ccc2oc(-c3cccc(O)c3)nc2c1,15.4% (active)
10,Cc1ccc(-n2c(SCC(=O)Nc3ccc4c(c3)OCO4)nnc2-c2ccccn2)cc1,-2.82% (inactive)
11,Cc1cnc(NC(=O)c2ccccn2)s1,5.94% (active)
12,Cc1cccc2c1N(CCOc1ccccc1)C(=O)C2=O,-2.22% (inactive)
13,O=C(CSc1nc2ccccc2s1)N=Nc1c(O)[nH]c2ccccc12,-1.5% (inactive)
14,COc1ccc(/C=N/Nc2ncnc3sc4c(c23)CCCC4)cc1O,2.31% (inactive)
15,N#Cc1ccc(OCCCN2CCC(C(O)(c3ccccc3)c3ccccc3)CC2)c(F)c1,-0.43% (inactive)
16,CC(=O)N1C[C@@H](CO)[C@@H](N(C)C(=O)C(C)(C)C)C[C@H]1c1ccccc1Br,-0.9% (inactive)
17,O=C1CCC(=O)N(O)CCCCCNC(=O)CCC(=O)N(O)CCCCCNC(=O)CCC(=O)N(O)CCCCCN1,0.23% (inactive)
18,CCc1ccc(-c2nnn(Cc3nc4ccccc4s3)n2)cc1,3.01% (inactive)
19,COc1ccc(OCc2cc(C(=O)N3CCCC3)no2)c2ccccc12,10.3% (active)
20,Cc1ccccc1CN1CCCCC(NC(=O)c2cccc(C#N)c2)C1=O (configuration not stated),-2.63% (inactive)
21,CN(C)c1ccc(NC(=O)NC2CCCCN(Cc3ccc(Cl)cc3)C2=O)cc1 (configuration not stated),-0.06% (inactive)
22,CC1=C(N2CCN(c3ncccn3)CC2)CCC1=O,-1.78% (inactive)
23,CCOCCCNC(=O)C(NC(=O)CNC(=O)c1ccccc1)c1ccc(OC)cc1 (configuration not stated),1.22% (inactive)

row,Structure (SMILES),activation
1,NC(=O)c1ncn([C@@H]2O[C@H](C(=O)O)[C@@H](O)[C@H]2O)n1,-0.43% (inactive)
2,C#CCN([C@@H](C)C(=O)OCC)S(=O)(=O)c1ccc(Br)cc1F,-0.18% (inactive)
3,CCCCN(C)C(=O)C1CCN(Cc2ccccn2)CC1,-1.01% (inactive)
4,CC(OC(=O)Cc1ccc(F)cc1)C(=O)N1CCc2ccccc21 (configuration not stated),-0.21% (inactive)
5,COC(=O)C(C(=O)OC)c1ccccc1NS(=O)(=O)c1cccc2ccccc12,-1.63% (inactive)
6,O=C(CSc1nnc(-c2c[nH]c3ccccc23)o1)c1ccccc1,-0.49% (inactive)
7,COc1cc(NC(=O)CN(C)S(=O)(=O)c2ccc3nc(C)sc3c2)cc(OC)c1,-1.14% (inactive)
8,Clc1ccc(C(Cn2ccnc2)OCc2ccsc2Cl)c(Cl)c1 (configuration not stated),-3.27% (inactive)
9,CCCC1CCC2(CCCN2CCOC(=O)NCc2ccccc2)CC1 (configuration not stated),-0.18% (inactive)
10,Cc1ccnc(NC(=O)CCNS(=O)(=O)c2ccc(C)c(C)c2)c1,9.81% (active)
11,Brc1ccccc1C1N=C(c2ccccc2)NO1 (configuration not stated),11% (active)
12,Cc1ccccc1NC(=O)COC(=O)c1ccc(Sc2ncn[nH]2)c([N+](=O)[O-])c1,0.06% (inactive)
13,O=C(Nc1nc2ccc(Cl)cc2s1)c1cc(-c2ccc(Cl)cc2)nc2ccccc12,4.5% (inactive)
14,O=C(NCc1ccccc1)[C@H]1CCCN1C(=O)[C@H]1CCCN1C(=O)c1cc(F)cc(F)c1,0.44% (inactive)
15,CC(=O)N1CCCN(C2=Nc3ccccc3Sc3ccccc32)CC1,-0.4% (inactive)
16,Cc1cc2c(C)nc(N/N=C/c3ccccc3)nc2o1,-0.61% (inactive)
17,CCOC(=O)c1cc2ccccc2n1CC(=O)c1ccccc1,1.16% (inactive)
18,CCc1ccc(NC(=O)N2CCc3ccccc3C2)cc1,10.8% (active)
19,CCOC(=O)CNC(=O)CSc1ncccc1-c1nc2ccccc2[nH]1,1.6% (inactive)
20,C=CCN1C(=O)N(Cc2ccccc2)c2ccccc2S1(=O)=O,2.1% (inactive)
21,COc1ccccc1OCC(=O)O/N=C(\N)c1ccccn1,7.16% (active)
22,Cc1cccc(NC(=O)C[C@H]2CC[C@H]3[C@@H](COc4ccc(NC(=O)Nc5ccccc5)cc4C(=O)N3C)O2)c1,-0.28% (inactive)
23,OC(c1ccccc1)c1nc(-c2cnc3ccccc3c2)cs1 (configuration not stated),7.43% (active)
